According to PubChem BioAssay (NCI):
The panel holds about 79,000 compounds, 15% with a hit somewhere; the sample as a whole holds those more often. Active and inactive are the calls of the source. Rule as the data show it: active = growth inhibition above about 70%; inactive = the rest.

Legend:
[1] = NCI Yeast Anticancer Drug Screen. Data for the rad52 strain (AID 147);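 also: 0% = growth of vehicle-treated control cultures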; details: S. cerevisiae rad52 mutant growth inhibition, hits give high values
Method in brief: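 Read-out: growth inhibition versus vehicle-treated controls. Cells were a DNA repair-deficient yeast strain treated with compounds.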

[2] = NCI Yeast Anticancer Drug Screen. Data for the wt1 strain (AID 149);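 also: 0% = growth of vehicle-treated wt1 cultures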; details: S. cerevisiae wt1 strain (SPY 50644) growth inhibition, hits give high values
Method in brief: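 The wt1 strain was treated with compounds, and growth was compared with vehicle-treated cultures to give inhibition.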

[3] = NCI Yeast Anticancer Drug Screen. Data for the rad50EPP+ strain (AID 151);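 also: 0% = growth of vehicle-treated control cultures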; details: S. cerevisiae rad50 mutant strain, hits give high values
Method in brief: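 Growth inhibition read against vehicle controls in rad50EPP+ yeast, a strain altered in DNA damage repair, after compound exposure.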

[4] = NCI Yeast Anticancer Drug Screen. Data for the mgt1 strain (AID 153); details: S. cerevisiae mgt1 mutant growth inhibition, hits give high values
Method in brief: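 mgt1 yeast grown with test compound; read-out is growth inhibition versus vehicle-treated cultures.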

[5] = NCI Yeast Anticancer Drug Screen. Data for the rad50 strain (AID 155);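 also: 0% = growth of vehicle-only cultures of the same strain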; details: S. cerevisiae rad50 strain growth inhibition, hits give high values
Method in brief: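 Cells are treated with compound, grown, and their growth is then scored against vehicle-only cultures of the same repair-deficient yeast strain.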

[6] = NCI Yeast Anticancer Drug Screen. Data for the mec2-1 strain (AID 157); details: S. cerevisiae mec2-1 strain, hits give high values
Method in brief: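 Yeast mec2-1 mutant treated with compound. Readout: growth inhibition vs vehicle controls.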

[7] = NCI Yeast Anticancer Drug Screen. Data for the rad14 strain (AID 159);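 also: 0% = growth of vehicle-treated control cultures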; details: S. cerevisiae rad14 strain growth inhibition, hits give high values
Method in brief: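 Readout: yeast growth inhibition, referenced to vehicle-only cultures. Strain bears a defined alteration in DNA damage repair.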

[8] = NCI Yeast Anticancer Drug Screen. Data for the sgs1 mgt1 strain (AID 161);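 also: 0% = growth of cultures given vehicle only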; details: S. cerevisiae sgs1 mgt1 strain, hits give high values
Method in brief: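 Test agents were incubated with a DNA-repair-mutant yeast strain. Growth was then read and compared against vehicle-treated controls.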

[9] = NCI Yeast Anticancer Drug Screen. Data for the CLN2oe strain (AID 163);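 also: 0% = growth of vehicle-only control cultures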; details: S. cerevisiae CLN2oe strain, hits give high values
Method in brief: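 Read-out: yeast growth inhibition, expressed relative to vehicle-only controls. The strain bears an engineered cell-cycle alteration.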

[10] = NCI Yeast Anticancer Drug Screen. Data for the cln2 rad14 strain (AID 165);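 also: 0% = growth equal to vehicle treated cultures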; details: S. cerevisiae cln2 rad14 strain, hits give high values
Method in brief: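 cln2 rad14 yeast strain; compound exposure; growth inhibition read vs vehicle controls.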

[11] = NCI Yeast Anticancer Drug Screen. Data for the bub3 strain (AID 167); details: S. cerevisiae bub3 mutant strain, hits give high values
Method in brief: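 Part of a panel of yeast mutants defective in DNA damage repair or cell cycle regulation. Each strain is grown with compound, and inhibition is calculated relative to solvent-treated cultures.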

[12] = NCI Yeast Anticancer Drug Screen. Data for the wt2 strain (AID 169);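 also: 0% = growth of vehicle-treated yeast cultures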; details: S. cerevisiae wt2 strain growth inhibition, hits give high values
Method in brief: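 Read-out: growth inhibition versus vehicle-treated control cultures after compound exposure of the yeast strain.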

[13] = NCI Yeast Anticancer Drug Screen. Data for the mlh1 strain (AID 171);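 also: 0% = growth of vehicle-treated control cultures of the same strain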; details: S. cerevisiae mlh1 strain growth inhibition, hits give high values
Method in brief: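 Read-out: growth inhibition versus vehicle controls. Strain: engineered yeast with a defined DNA repair or cell cycle defect, compound-treated.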

[14] = NCI Yeast Anticancer Drug Screen. Data for the sgs1 strain (AID 173);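 also: 0% = growth of vehicle-only control cultures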; details: S. cerevisiae sgs1 mutant, hits give high values
Method in brief: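 Read-out: yeast growth inhibition relative to vehicle controls, following compound exposure of a strain with a defined DNA repair/cell cycle alteration.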

[15] = NCI Yeast Anticancer Drug Screen. Data for the mlh1 rad18 strain (AID 175); details: S. cerevisiae mlh1 rad18 strain growth inhibition, hits give high values
Method in brief: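 Yeast w/ defined DNA-repair lesions; compound exposure; growth vs vehicle controls → % inhibition.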

[16] = NCI Yeast Anticancer Drug Screen. Data for the rad18 strain (AID 177); details: S. cerevisiae rad18 mutant growth inhibition, hits give high values
Method in brief: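 Readout: growth inhibition vs vehicle controls. Cells: genetically altered yeast strain, DNA repair defect.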

[17] = at 5.0 µM (retest, dose inferred, filed as 0.5)
[18] = at 50.0 µM (retest, dose inferred, filed as 5.0)

Measured: growth inhibition

O=C(Nc1ccccc1)OCCc1ccc(Cl)c(Cl)c1
inactive: [1]; at 1.2 µM 0% | [1]; at 3.7 µM 10% | [1]; at 11.0 µM 20% | [1]; at 33.0 µM 20% | [1]; at 100.0 µM 52% | [2]; at 1.2 µM -4% | [2]; at 3.7 µM -7% | [2]; at 11.0 µM -9% | [2]; at 33.0 µM 16% | [2]; at 100.0 µM 8% | [3]; at 1.2 µM 7% | [3]; at 3.7 µM 26% | [3]; at 11.0 µM 39% | [3]; at 33.0 µM 29% | [3]; at 100.0 µM 30% | [4]; at 1.2 µM -4% | [4]; at 3.7 µM -4% | [4]; at 11.0 µM 7% | [4]; at 33.0 µM 14% | [4]; at 100.0 µM 37% | [5]; at 1.2 µM -2% | [5]; at 3.7 µM 13% | [5]; [17] 0% | [5]; at 11.0 µM 29% | [5]; at 33.0 µM 66% | [5]; at 100.0 µM 51% | [6]; at 1.2 µM -3% | [6]; at 3.7 µM -4% | [6]; [17] 0% | [6]; at 11.0 µM -3% | [6]; at 33.0 µM 20% | [6]; [18] 65% | [6]; at 100.0 µM 47% | [7]; at 1.2 µM -5% | [7]; at 3.7 µM 1% | [7]; at 11.0 µM 15% | [7]; at 33.0 µM 31% | [7]; at 100.0 µM 53% | [8]; [17] 8% | [8]; [18] 54% | [9]; at 1.2 µM -8% | [9]; at 3.7 µM -4% | [9]; at 11.0 µM 26% | [9]; at 33.0 µM 53% | [9]; at 100.0 µM 58% | [10]; [17] -8% | [11]; at 1.2 µM -1% | [11]; at 3.7 µM 2% | [11]; [17] 6% | [11]; at 11.0 µM 37% | [11]; at 100.0 µM 52% | [12]; at 1.2 µM -7% | [12]; at 3.7 µM -6% | [12]; at 11.0 µM 5% | [12]; at 33.0 µM 24% | [12]; at 100.0 µM 8% | [13]; at 1.2 µM -3% | [13]; at 3.7 µM 2% | [13]; at 11.0 µM 22% | [13]; at 33.0 µM 46% | [13]; at 100.0 µM 46% | [14]; at 1.2 µM -19% | [14]; at 3.7 µM -9% | [14]; at 11.0 µM 2% | [14]; at 33.0 µM 22% | [14]; at 100.0 µM 47% | [15]; [17] 1% | [15]; [18] 60% | [15]; at 50.0 µM 58.9% | [16]; at 1.2 µM -4% | [16]; at 3.7 µM 7% | [16]; at 11.0 µM 17% | [16]; at 33.0 µM 45% | [16]; at 100.0 µM 53%
active: [5]; [18] 74% | [5]; at 50.0 µM 86.7% | [6]; at 50.0 µM 95.3% | [8]; at 50.0 µM 75.8% | [10]; [18] 85% | [10]; at 50.0 µM 86% | [11]; at 33.0 µM 75% | [11]; [18] 83% | [11]; at 50.0 µM 90.2%

CC(=O)Oc1ccc2c(c1)Cc1cc(N=C3C=CC(=O)O3)ccc1-2
inactive: [1]; at 1.2 µM 14% | [1]; at 3.7 µM 41% | [2]; at 1.2 µM 2% | [2]; at 3.7 µM 24% | [4]; at 1.2 µM 9% | [4]; at 3.7 µM 36% | [5]; at 1.2 µM 9% | [5]; at 3.7 µM 55% | [5]; [17] 43% | [6]; at 1.2 µM 15% | [6]; at 3.7 µM 37% | [7]; at 1.2 µM 16% | [7]; at 3.7 µM 42% | [8]; [17] 64% | [9]; at 1.2 µM 2% | [9]; at 3.7 µM 23% | [10]; [17] 19% | [11]; at 1.2 µM -8% | [11]; at 3.7 µM 13% | [11]; [17] 31% | [12]; at 1.2 µM 3% | [12]; at 3.7 µM 36% | [13]; at 1.2 µM 18% | [13]; at 3.7 µM 51% | [14]; at 1.2 µM 17% | [14]; at 3.7 µM 56% | [15]; [17] 62% | [16]; at 1.2 µM 15% | [16]; at 3.7 µM 50%
active: [1]; at 11.0 µM 98% | [1]; at 33.0 µM 98% | [1]; at 100.0 µM 94% | [2]; at 11.0 µM 96% | [2]; at 33.0 µM 99% | [2]; at 100.0 µM 96% | [3]; at 1.2 µM 78% | [3]; at 3.7 µM 96% | [3]; at 11.0 µM 99% | [3]; at 33.0 µM 98% | [3]; at 100.0 µM 93% | [4]; at 11.0 µM 99% | [4]; at 33.0 µM 99% | [4]; at 100.0 µM 96% | [5]; at 11.0 µM 97% | [5]; at 33.0 µM 98% | [5]; [18] 99% | [5]; at 50.0 µM 99.5% | [5]; at 100.0 µM 92% | [6]; [17] 72% | [6]; at 11.0 µM 98% | [6]; at 33.0 µM 99% | [6]; [18] 99% | [6]; at 50.0 µM 99.4% | [6]; at 100.0 µM 96% | [7]; at 11.0 µM 99% | [7]; at 33.0 µM 99% | [7]; at 100.0 µM 95% | [8]; [18] 99% | [8]; at 50.0 µM 99.6% | [9]; at 11.0 µM 94% | [9]; at 33.0 µM 99% | [9]; at 100.0 µM 95% | [10]; [18] 99% | [10]; at 50.0 µM 98.8% | [11]; at 11.0 µM 95% | [11]; at 33.0 µM 98% | [11]; [18] 98% | [11]; at 50.0 µM 99.7% | [11]; at 100.0 µM 95% | [12]; at 11.0 µM 99% | [12]; at 33.0 µM 99% | [12]; at 100.0 µM 96% | [13]; at 11.0 µM 98% | [13]; at 33.0 µM 99% | [13]; at 100.0 µM 97% | [14]; at 11.0 µM 99% | [14]; at 33.0 µM 99% | [14]; at 100.0 µM 96% | [15]; [18] 99% | [15]; at 50.0 µM 85% | [16]; at 11.0 µM 97% | [16]; at 33.0 µM 98% | [16]; at 100.0 µM 96%
